The campaign covered roughly 50,000 compounds. About 800 (1.6%) showed an effect of 50% or more. The list comes from a sample in which strong results are over-represented; it also holds similar structures and randomly drawn compounds.

Chain of Bcl-2-like protein 10 (Homo sapiens) (Q9HD36 whole entry, looked up): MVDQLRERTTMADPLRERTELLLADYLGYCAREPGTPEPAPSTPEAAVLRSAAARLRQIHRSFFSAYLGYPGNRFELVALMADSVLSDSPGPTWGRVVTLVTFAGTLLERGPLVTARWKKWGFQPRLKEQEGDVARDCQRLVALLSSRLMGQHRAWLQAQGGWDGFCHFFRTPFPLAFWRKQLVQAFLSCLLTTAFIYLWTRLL

The test addresses Bcl-2-like protein 10 (Homo sapiens) (UniProt Q9HD36). In words: Phenotype converters, Bcl-B/TR3 peptide binding displacement, primary biochemical FP (AID 1240).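 Further: 0% = Bcl-B with tracer peptide and DMSO and 100% = tracer peptide lacking Bcl-B.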 Particulars: GST-Bcl-B / FITC-TR3 peptide fluorescence polarization; stronger effect = higher value; compound at 3.75 mg/L.
Turning to `COc1ccc2c(c1)OCC/C2=N\OC(=O)c1ccccc1OC`, the displacement was -7.8%.
For `CN1CCc2c(sc3c2C(=O)NC(c2ccc4ccccc4c2)N3)C1` (stereo not drawn) the value was 83%; for `CCn1cc(C(=O)NN)c(=O)c2cc(F)c(N3CCCCC3)cc21`, 17.4%; for `COc1ccc(OC)c(/C=C2\SC(N3CCCC3)=NC2=O)c1`, -16.2%.
Regarding `C=CCOc1ccc(/C=C2\C(=O)C(C(=O)OC)=C(C)N2c2ccc(F)cc2)cc1`, the displacement was found to be 127%.
In the case of `CCOc1ccc(/C=C2\N=C(c3ccccc3F)OC2=O)cc1`, the displacement is 11%.
With `COC(=O)c1cc(C(=O)N2CCCC2)cc([N+](=O)[O-])c1`, the displacement was 12.7%.
Regarding `COc1ccc(OCC(O)Cn2c(C)nc3ccccc32)cc1` (stereo not drawn), the displacement was -22.4%.
Regarding `O=C(Nc1ccccc1)C1C2C3CCC(C3)C12` (stereo not drawn), the displacement is 4%.
As for `CCC1=NN(C(=O)c2ccncc2)C(O)(c2ccc(Br)cc2)C1` (stereo not drawn), the displacement came out at 10.2%.
Consider `CCOC(=O)c1cc(-c2ccc(C=C3C(=O)N(C)C(=O)N(C)C3=O)o2)ccc1Cl`, for which the displacement is 111%.
With `CC(=O)Oc1ccc2c(C)c(C)c(=O)oc2c1` the figure was 6.4%.
With `CCCCOC(=O)Nc1ccc(S(=O)(=O)Nc2cc(C)ccc2C)cc1` the figure was 7.1%; with `O=C(Nc1ccc2nn(-c3ccc(Cl)cc3)nc2c1)c1ccccn1`, 91%; with `COC(=O)C(NS(=O)(=O)c1ccccc1)C(C)C` (stereo not drawn), -12%.
In the case of `Cc1nc(-c2ccccc2)nc2[nH]c(-c3ccccc3)cc(=O)c12`, the displacement is 69.8%.
As to `C=CCc1ccccc1OCCOc1ccc(Br)cc1/C=C1/SC(=S)N(C)C1=O`, the displacement amounted to -1.8%.
On to `O=C(/C=C/c1ccc(-c2cccc([N+](=O)[O-])c2)o1)c1ccc(F)cc1`, for which the displacement was 3.4%.
As to `CCOC(=O)C1=C(C)N=c2s/c(=C\c3ccc(Cl)cc3)c(=O)n2C1c1ccc2c(c1)OCO2` (stereo not drawn), the displacement is 121%.
For `Cc1nc2ccccc2n1C(=O)c1ccco1`, the displacement stood at -3.1%.
Take `COC(=O)CN1C(=O)/C(=C\c2cccc(O)c2)SC1=S`: the displacement is 0%.
For `CCOc1ccccc1C1Nc2ccccc2NC2=C1C(=O)CC(c1ccc(OC)c(OC)c1)C2` (stereo not drawn) the value was 11.3%; for `Cc1cc(C)cc(CC2CC(=O)N(c3ccc(Br)cc3)C2=O)c1` (stereo not drawn), -8%.
Consider `O=C1/C(=C/c2ccc3c(c2)OCO3)SC(=S)N1c1ccc(F)cc1`, for which the displacement is 11.8%.
Take `CCCc1c(C)nc2c(Cl)cccc2c1SCC(=O)O`: the displacement is -1.7%.
`CC(=O)Oc1ccc(/C=c2\sc3nc4ccccc4n3c2=O)cc1`: the displacement amounted to 28%.
As for `CCN1C(=O)c2cccc3c(NC(=O)c4ccc(S(=O)(=O)N5CCCCCC5)cc4)ccc1c23`, the displacement came out at 88.2%.
`O=C(COc1ccccc1Cl)Nc1ccc2nn(-c3ccccc3)nc2c1`: the displacement is 78.4%.
`O=c1c2c3c(sc2[nH]c(=S)n1-c1ccccc1)CCC3`: the displacement was -2.5%.
Take `O=C(Nc1nc(-c2ccc(Cl)cc2)cs1)c1ccc(S(=O)(=O)N2CCCCC2)cc1`: the displacement was -9.5%.
As for `Cc1cc(NCCCO)n2c(nc3ccccc32)c1C#N`, the displacement was 160%.
In the case of `COC(=O)C1=C(C)N(c2ccccc2F)C(=O)/C1=C\c1ccccc1F`, the displacement stood at 112%.
Consider `O=c1/c(=C/c2ccc([N+](=O)[O-])cc2)sc2nc3ccccc3n12`, for which the displacement stood at 86.7%.
In the case of `CC1=C(C#N)c2nc(N)c(C#N)c(C)c2/C1=C\c1ccc(C)o1`, the displacement was determined as -4.4%.
As to `CC(=O)NC1=NC(=O)/C(=C\c2ccc(Cl)c(Cl)c2)S1`, the displacement was -13.5%.
For `Cc1ccc(C2/C(=C(\O)c3ccccc3)C(=O)C(=O)N2c2nncs2)cc1` (stereo not drawn) the value was 11.3%; for `COc1ccccc1/C=C1\SC(=S)N(C2CCS(=O)(=O)C2)C1=O` (stereo not drawn), 137%.
As to `COc1ccc(-c2cc(C(=O)OC(C)C)c3cc(Br)ccc3n2)cc1`, the displacement was -3.9%.
Turning to `CSc1ccc(/C=N/NC(=O)c2cc(C)[nH]n2)cc1`, the displacement turned out to be 3.8%.
For `Cc1ccc(C(=O)Nc2ccc(-c3nc4ncccc4o3)cc2)cc1C`, the displacement is 21.5%.
Consider `Cc1cc(C)cc(N2C(=O)NC(=O)/C(=C\c3ccc([N+](=O)[O-])o3)C2=O)c1`, for which the displacement worked out at -3.8%.
In the case of `CCOC(=O)N1CCN(S(=O)(=O)c2ccc(C)cc2)C1`, the displacement is 10.6%.
Regarding `COc1cc(/C=c2/sc3nc4ccccc4n3c2=O)ccc1OCc1nn[nH]n1`, the displacement is 5.2%.
With `C=CCc1cccc2cc(C(=O)Nc3ccc(CC)cc3)c(=O)oc12` the figure was 8.6%; with `Cc1cc(Cl)ccc1OCC(O)CN1C(C)CCCC1C` (stereo not drawn), 0.8%.
For `CC1(C)Cc2ccccc2C(/C(=N\O)C(=O)c2ccccc2)=N1`, the displacement was 13.1%.
As to `COc1cc(NC(=O)c2ccc(-c3ccccc3[N+](=O)[O-])o2)ccc1NC(=O)c1ccco1`, the displacement turned out to be 7.1%.
Turning to `Cn1c(=O)n(C)c2cc(/C=C(\C#N)c3nn(-c4ccccc4)c(N)c3C#N)ccc21`, the displacement was 92.9%.
As for `COc1c(Cl)cc(C(=O)Nc2c(C)cccc2C)cc1Cl`, the displacement came out at 6.7%.
Regarding `CN1C(=O)C(=Cc2ccc(N3CCOCC3)cc2)C(=O)N(C)C1=O`, the displacement worked out at 8.9%.
`CCOc1cc(/C=C2\C(=O)NC(=O)N(c3ccc(Cl)cc3)C2=O)cc(Cl)c1OCC(=O)O`: the displacement was -2.8%.
With `Cc1c(C(=O)O)cccc1-n1c(C)ccc1C`, the displacement was determined as 85.4%.
For `CC(=O)Nc1cccc(-c2nc3cc(C)ccc3o2)c1C`, the displacement came to 99.7%.
Turning to `CCCCNC(=O)/C(=C/c1ccc(C)o1)NC(=O)c1ccccc1`, the displacement was 13.1%.
With `Cc1nc(-c2ccccc2)nc2[nH]ccc(=O)c12` the figure was 11.9%.
In the case of `Cc1c(Cc2ccccc2)sc(NC(=O)c2ccc(-c3ccccc3)cc2)c1C(N)=O`, the displacement was -1.3%.
For `C/C(=N\Nc1nc(C)cc(-c2ccccc2)n1)c1cccc(N)c1` the value was -15.5%; for `COc1cccc(OCCn2cc(/C=C3/SC(=S)NC3=O)c3ccccc32)c1`, -15.1%.
Consider `COC(=O)CCN1C(=O)/C(=C\c2cc(Br)c(O)c(OC)c2)SC1=S`, for which the displacement turned out to be 53.8%.
With `NNC(=O)CSc1nc2ccccc2n1Cc1ccccc1`, the displacement is -9.6%.
Consider `CC(=O)NC1=NC(=O)/C(=C\c2ccc(C(C)(C)C)cc2)S1`, for which the displacement was 11.4%.
Turning to `O=C(Cn1c2ccccc2c(=O)c2ccccc21)N/N=C/c1cc([N+](=O)[O-])ccc1N1CCCCC1`, the displacement amounted to -6.8%.
`COCCOC(=O)c1c(C)oc2ccc(OCc3c(F)c(F)c(F)c(F)c3F)cc12`: the displacement was 10.8%.
For the molecule `COc1ccc(OC)c(/C=C2N=C(/C=C/c3ccccc3)OC/2=O)c1`, the displacement was 9.6%.
On to `O=C(Nc1cccnc1)c1ccc(-c2ccc(Br)cc2)o1`, for which the displacement was -5.1%.
Regarding `NC(=O)C1CCN(C(=O)c2ccc([N+](=O)[O-])cc2)CC1`, the displacement turned out to be 4.4%.
`Cc1cc(C)c2oc(-c3ccc(C)c(NC(=O)c4ccc(Br)o4)c3)nc2c1`: the displacement was -3.8%.
For `CC(C)CN1C(=O)/C(=C/c2cn(-c3ccccc3)nc2-c2cccs2)SC1=S`, the displacement is 34.6%.
For `Cc1c(Cl)cccc1N=Cc1ccc[nH]1` the value was 11.3%.
As to `Cc1ccc(N[C@@H]2O[C@H](CO)[C@@H](O)[C@H](O)[C@@H]2O)cc1`, the displacement is 11%.
Consider `CCOC(=O)C1=C(O)/C(=C/c2ccc(N(C)C)cc2)SC1=Nc1ccc(Cl)cc1`, for which the displacement was 170%.
Take `Cc1ccc(CN2CCN(N=Cc3c(O)ccc4ccccc34)CC2)c(C)c1`: the displacement turned out to be 0.3%.
For `CCC1=NN2C(=N)/C(=C/c3ccc(-c4ccc([N+](=O)[O-])cc4Br)o3)C(=O)N=C2S1`, the displacement is 4%.
With `Cc1ccc(-n2c(C)cc(/C=C3\NC(=O)NC3=O)c2C)cc1C`, the displacement was 11.1%.
With `COc1ccccc1C(=O)N1CCN(c2nc3ccc([N+](=O)[O-])cc3s2)CC1`, the displacement came out at -14%.
As for `COC(=O)CCN1C(=O)/C(=C\c2ccc(C)cc2)SC1=S`, the displacement was 0.6%.
Turning to `COc1cccc(C(=O)Nc2cc(-c3nc4ccccc4o3)ccc2OC)c1`, the displacement is -29.6%.
`CCN(CC)CCSc1nc(O)c(C2CCCCC2)c(=O)[nH]1`: the displacement came out at -6.4%.

(Values after PubChem BioAssay AID1240 (Sanford-Burnham Center for Chemical Genomics, 2008).)
